Results taken from PubChem BioAssay (EPA / NIEHS).
Several values for one entry are separate records, joined by “and”; a condition that tells them apart may be missing. Equal values may be shown once. Activity calls are given as the source filed them. Rule for the calls: active = hit-call score of the fitted dose curve at least 0.9, where 1 is the maximum; inactive = score below 0.9.

experiment: CCTE_Shafer_MEA_dev_network_spike_peak: CCTE's Neural Network Formation Assay for Mean Number of Electrodes in Network Spike, Shafer Lab (AID 2284049)
Procedure: CCTE_Shafer_MEA_dev assay is conducted using Axion Biosystems 48 well microelectrode array (MEA) plates and Maestro recording system. Each well of the MEA plate contains a grid of 16 microelectrodes embedded in the culture surface. Electrically active cells, such as neurons, can be cultured over the electrodes, and electrical activity in these cells can be recorded extracellularly. The spontaneous firing of neurons is captured from each electrode on a microsecond timescale providing both temporally and spatially precise data. […] The CCTE_Shafer_MEA_dev assay uses primary cultures of rat cortical neurons. Recordings are made on days post-plating 5, 7, 9 and 12. As these cultures mature over time, neural networks develop functional activity and form cohesive networks in which electrical activity can be highly coordinated. CCTE_Shafer_MEA_dev_network_spike_peak is 1 of 19 assay components of the CCTE_Shafer_MEA_dev assay. It measures the average number of electrodes participating at the peak of a network spike (the peak of a temporally-clustered group of action potential firing across multiple electrodes) during a recording in a microelectrode array (MEA) using Axion Biosystems Maestro 768 channel amplifier with the AxIS adaptive spike detector. To collapse across multiple recordings made on days post-plating 5, 7, 9 and 12, the trapezoidal area-under-the-curve of the component is calculated.Data from the assay component CCTE_Shafer_MEA_dev_network_spike_peak was analyzed into 1 assay endpoint. This assay endpoint, CCTE_Shafer_MEA_dev_network_spike_peak, was analyzed in the negative analysis fitting direction relative to DMSO as the negative control and baseline of activity. Using a type of functional reporter, gain or loss-of-signal activity can be used to understand electrical activity.
On the day prior to culture, each well was coated thoroughly with 150 uL of 0.05% polyethyleneimine (PEI, Sigma Cat P3143) in 50 mM HEPES (Sigma Cat H7523) at a pH of 8. The plate was incubated at 37C for one hour. PEI was rinsed out with 500 uL of sterile water three times. Plates were stored at 4C until the day of culture. This culture was plated at a seeding density of 1.5 x 10^5 cells/well on a 48-well MEA plate, prepared as described above. Cells were administered via a 25 uL media/laminin ([…]; Sigma Cat L2020-1MG) drop directly onto the microelectrode array, as adding the cells with the laminin results in better attachment than pre-coating with laminin. After 2 hours, an additional 475 uL of cortical media was added and the cells returned to the incubator. Exposure starts at day 0 of plating and is continued over twelve days of network development until the experiment is terminated. Cells are fed with fresh medium on DIV 5 and 9, following the recordings on those days. The entire volume of media in the well is exchanged and any vehicle or compound treatment is renewed. Complete details are found in OP-NHEERL/ISTD/SBB/TJS/2015-03-r0 (available on request, email shafer.tim@epa.gov). Measurement of the electrical activity is non-invasive, and recordings can be made from the same plate over multiple different days of the culture. In cortical neurons, this allows for the measurement of extracellular action potentials over the period during which networks form in the MEA plate.

| Compound | AC50 | outcome |
| --- | --- | --- |
| Cc1c(O)cccc1C(=O)N[C@@H](CSc1ccccc1)[C@H](O)CN1C[C@H]2CCCC[C@H]2C[C@H]1C(=O)NC(C)(C)C | 1.26 µM (active) |  |
| COc1ccc2cc3[n+](cc2c1OC)CCc1cc2c(cc1-3)OCO2 | 0.156 µM (active) |  |
| CN(C)CCC(c1ccc(Cl)cc1)c1ccccn1 (stereo not given) |  | inactive |
| C[C@H](CS)C(=O)N1CCC[C@H]1C(=O)O |  | inactive |
| CC1(C)S[C@@H]2[C@H](NC(=O)[C@H](N)c3ccc(O)cc3)C(=O)N2[C@H]1C(=O)O |  | inactive |
| C[C@@H]1C[C@H]2[C@@H]3CCC4=CC(=O)C=C[C@]4(C)[C@@]3(F)[C@@H](O)C[C@]2(C)[C@@]1(O)C(=O)CO |  | inactive |
| c1ccc2cc3c4ccccc4c4ccccc4c3cc2c1 | 1.98 µM (active) |  |
| [Cl-].[Cl-].[NH2-].[NH2-].[Pt+4] | 9.92 µM (active) |  |
| CC(C)(C)NCC(O)c1cc(O)cc(O)c1 (stereo not given) |  | inactive |
| CNCCC(Oc1ccc(C(F)(F)F)cc1)c1ccccc1 (stereo not given) | 2.8 µM (active) |  |
| c1cc2ccc3ccc4ccc5cccc6c(c1)c2c3c4c56 |  | inactive |
| CC[C@H](C)C(=O)O[C@H]1CCC=C2C=C[C@H](C)[C@H](CC[C@@H]3C[C@@H](O)CC(=O)O3)[C@H]21 | 960 nM (active) and 912 nM (active) |  |
| NC(N)=Nc1nc(CSCCC(N)=NS(N)(=O)=O)cs1 |  | inactive |
| CN(C)C(=O)C(CCN1CCC(O)(c2ccc(Cl)cc2)CC1)(c1ccccc1)c1ccccc1 | 612 nM (active) and 41.5 nM (active) and 1.81 µM (active) |  |
| CC1(C)S[C@@H]2[C@H](NC(=O)[C@H](N)c3ccccc3)C(=O)N2[C@H]1C(=O)O |  | inactive |
